High-throughput results (PubChem)
Cy5 interf NS3h = Cy5 fluorescence quenchers or enhancers, artefact control for HCV NS3 helicase inhibitor project, biochemical, ChemBridge library, Cy5 readout. Cy5-dT15 DNA with NS3h, fluorescence interference; actives lie on both sides; signal over control mean, under 1 quenches. fluorescence interference ratio at 100 µM. 6% of 16,000 active;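 active means compound fluorescence over control fluorescence at most 0.8, a quencher, or at least a set upper limit, an enhancer; inactive means ratio between 0.8 and the set upper limit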
HCV NS3h FP = HCV NS3 helicase inhibitors, primary screen, biochemical, fluorescence polarization, ChemBridge library. NS3h Cy5-dT15 DNA binding. 1.6% of 16,000 active. AID 687043, 2013. inhibition, % at 100 µM. Hepatitis C virus NS3 helicase;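 active means inhibition above the average over every tested compound plus 3 SD, cut at about 40% in these data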
Of the large screens only hits and unclear results are named; the others gave an inactive call. Hits are enriched below; roughly 6.8% of the tested compounds scored in any of these assays.

Cc1ccc(OCCOc2cccc(C=O)c2)cc1C	none
COc1ccc(OC)c(/C=C/C(=O)Oc2cc(C)cc(C)c2)c1	none
Cc1cccc(NC(=O)CSc2nsc(SCC(=O)Nc3cccc(C)c3)n2)c1	none
COc1cc(C(=O)O)c(-n2c(C)ccc2C)cc1OC	Cy5 interf NS3h 1.36
NS(=O)(=O)c1ccc(N=Cc2ccc[nH]2)cc1	none
COc1ccc(C2C(=C(O)c3ccc(Cl)cc3)C(=O)C(=O)N2CCCC(=O)O)cc1 (stereo not given)	Cy5 interf NS3h 0.15
O=C(CSc1nc2ccccc2s1)Nc1nc2ccccc2s1	none
CCOC(=O)COc1ccc(/C=C2/C(=O)NN(c3ccc(I)cc3)C2=O)cc1OC	none
O=C(NCCOc1ccc(F)cc1)c1cccc2ccccc12	none
CCOC(=O)c1c(-c2ccc(C)cc2)csc1NC(=O)C1CC1	none
COc1cccc(NC(=O)COc2cc(C)c(Cl)c(C)c2)c1	none
COc1cccc(N2C(=O)C(=O)C(=C(O)c3ccccc3)C2c2ccccc2Cl)c1 (stereo not given)	Cy5 interf NS3h 0.73
O=C(CSc1nc2ccc([N+](=O)[O-])cc2[nH]1)c1ccc(Br)cc1	Cy5 interf NS3h 0.61
O=C(c1cc(N2CCOCC2)c(F)cc1[N+](=O)[O-])N1CCOCC1	Cy5 interf NS3h 0.68
C=CCNC(=O)CN(c1ccc(OC)cc1OC)S(=O)(=O)c1ccc(C)cc1	none
COc1ccc(C2NC(c3ccc(OC)cc3)C3CCCC2C3=O)cc1 (stereo not given)	none
O=C1NC(=S)N(c2ccc(F)cc2)C(=O)C1=Cc1ccc([N+](=O)[O-])s1	HCV NS3h FP 43
C=CCOc1nc(-c2cccnc2)nc2ccccc12	none
C=CCOc1ccc(/C=C2\SC(=S)N(C)C2=O)cc1OC	none
O=C1NC(=O)C(=Cc2cccc(OCc3ccc(F)cc3)c2)C(=O)N1	none
C=CCNC(=O)c1ccc(-c2ccc(Cl)cc2Cl)o1	none
CCCCOc1ccc(C(=O)Nc2ccc(Cl)cn2)cc1	none
CC12CC3(C)CC(C)(C1)CC(C(=O)NN)(C2)C3	none
C/C(=N/N=C1\NC(=O)C(CC(=O)Nc2ccc([N+](=O)[O-])cc2)S1)c1ccc(F)cc1 (stereo not given)	none
O=c1oc(-c2ccccc2Cl)nc2ccc(-c3ccc4nc(-c5ccccc5Cl)oc(=O)c4c3)cc12	Cy5 interf NS3h 0.69
CCOc1ccccc1/C=C1/C(=O)NN(c2ccc(C)c(C)c2)C1=O	none
O=C(c1cc(F)c(F)cc1Cl)N1CCN(c2ccc([N+](=O)[O-])c(N3CCCC3)c2)CC1	Cy5 interf NS3h 0.67
CCOC(=O)c1ccc(N2NC(=O)/C(=C/c3ccc(O)c(OCC)c3)C2=O)cc1	Cy5 interf NS3h 0.734
Cc1ccc(C2CC(C(F)(F)F)n3ncc(C(=O)N4CCN(c5ccc(F)cc5)CC4)c3N2)cc1 (stereo not given)	Cy5 interf NS3h 0.627
Cc1ccccc1OCCOc1ccc(/C=c2\sc3nc4ccccc4n3c2=O)cc1	none
Cc1ccc(C(=O)Nc2cc(-c3ccc(F)cc3)[nH]n2)cc1	none
COC(=O)/C=C1\Nc2cc([N+](=O)[O-])ccc2NC1=O	Cy5 interf NS3h 0.72
O=C(Nc1ccc(C(=O)O)cc1)/C(=C/c1cccc([N+](=O)[O-])c1)NC(=O)c1ccccc1	none
CCOc1ccc(/C=C2\C(=O)NC(=O)N(c3ccc(Cl)cc3)C2=O)cc1Cl	none
COc1ccccc1OCCNc1cc(Cl)ccc1[N+](=O)[O-]	none
CCOC(=O)C1CCCN(C2CC(=O)N(c3ccc(C)cc3)C2=O)C1 (stereo not given)	Cy5 interf NS3h 1.2
CC1=NN(c2ccccc2)C(=O)/C1=C/c1ccccc1OS(=O)(=O)c1ccccc1[N+](=O)[O-]	none
Cc1ccc(-c2nc3ccccc3s2)cc1NC(=S)NC(=O)c1ccco1	none
CCOc1cc(C(=S)N2CCOCC2)cc(Br)c1O	Cy5 interf NS3h 0.72
Cc1ccc(C(=O)N/C(=C\c2ccc(Cl)cc2)C(=O)NCC(C)C)cc1	HCV NS3h FP 41
O=S(=O)(c1ccc2c(c1)C(=NO)c1cc(S(=O)(=O)N3CCCC3)ccc1-2)N1CCCC1	none
O=[N+]([O-])c1ccc(Cl)cc1NCCc1ccccc1	Cy5 interf NS3h 0.79
COc1ccc(/C=C2\C=C(c3ccc(Br)cc3)OC2=O)c(C)c1	none
Cc1ccc([N+](=O)[O-])cc1NC(=O)C(C)Oc1ccccc1 (stereo not given)	none
O=C(O)CCCC(=O)OCc1ccco1	HCV NS3h FP 48
O=C(NCCCN1CCOCC1)c1nn2c(c1Br)NC(c1cccs1)CC2C(F)(F)F (stereo not given)	Cy5 interf NS3h 0.71
O=C(Nc1ccc(NC(=O)c2ccc3ccccc3c2)cc1)c1ccccc1	none
Cc1ccc(/C(N)=N\OC(=O)c2ccccc2I)cc1	none
O=C(c1cc(N2CCCCC2)c(F)cc1[N+](=O)[O-])N1CCCCC1	none
COc1ccc(NC(=O)CN(c2ccc(Oc3ccccc3)cc2)S(C)(=O)=O)cc1OC	none
COCc1cc(CN2CCC(C)CC2)c(O)c2ncccc12	none
COc1ccc(C2C(=C(O)c3ccccc3)C(=O)C(=O)N2c2cccc(Br)c2)c(OC)c1 (stereo not given)	none
N#C/C(=C/c1ccc(-c2ccccc2[N+](=O)[O-])o1)C(=O)Nc1ccc(F)cc1	none
COc1c(Cl)cc(C(=O)Nc2ccc(Cl)c(-c3nc4ccccc4o3)c2)cc1Cl	none
CC(C)(C)C(=O)/C=C(/O)C(=O)NCc1ccccc1	none
Cc1ccc(NC(=O)CSc2cc(Cl)ccc2Cl)cc1	none
CCOc1ccccc1NC(=O)CSc1nnc(C)s1	Cy5 interf NS3h 0.68
COC(=O)c1ccccc1N(Cc1ccccc1)S(=O)(=O)c1ccc(OC)cc1	none
Cc1ccc(/C=C/C(=O)NC(=S)Nc2ccc(S(=O)(=O)N=C(N)N)cc2)cc1	none
COc1cc(CC(=O)O)c([N+](=O)[O-])cc1OC	Cy5 interf NS3h 0.653
O=C(CSc1nc2ccc([N+](=O)[O-])cc2[nH]1)c1ccc2ccccc2c1	none
COc1ccc(C2CC(C(F)(F)F)n3ncc(C(=O)N(C)Cc4ccccc4)c3N2)cc1OC (stereo not given)	Cy5 interf NS3h 0.6
CCOc1ccccc1/C=C1/C(=O)NN(c2ccc(C)c(Cl)c2)C1=O	Cy5 interf NS3h 0.742
CC(=O)c1c(C)oc2ccc(O)c(N)c12	none
CSc1ccccc1NC(=O)c1nn2c(c1Br)NC(c1cccs1)CC2C(F)(F)F (stereo not given)	Cy5 interf NS3h 0.74
Cc1ccc(C2CC(C(F)(F)F)n3nc(C(=O)N4CCN(c5ccc(F)cc5)CC4)cc3N2)cc1 (stereo not given)	none
CCOc1cc(C2C3=C(CC(C)(C)CC3=O)NC3=C2C(=O)c2ccccc23)ccc1O (stereo not given)	Cy5 interf NS3h 1.2
O=C(/C=C/c1ccccc1)CC(=O)C(Cl)(Cl)Cl	none
O=C(O)CCCN1C(=O)C(=O)C(=C(O)c2ccc(Cl)cc2)C1c1ccccc1 (stereo not given)	none
COc1ccc2nc(SCC(=O)NCc3ccccc3)[nH]c2c1	none
CC(C)CNC(=O)/C(=C/c1ccc(F)cc1)NC(=O)c1ccccc1	none
CC(C)(C)N1C(=O)NC(=O)C(=Cc2ccc([N+](=O)[O-])s2)C1=O	none
